The target in assay [1] is T1, Inhibitor of nuclear factor kappa-B kinase subunit epsilon (Homo sapiens) (UniProt Q14164).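 Also: reported values are averaged percent inhibition figures against human IKKε.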
T1 sequence (whole entry): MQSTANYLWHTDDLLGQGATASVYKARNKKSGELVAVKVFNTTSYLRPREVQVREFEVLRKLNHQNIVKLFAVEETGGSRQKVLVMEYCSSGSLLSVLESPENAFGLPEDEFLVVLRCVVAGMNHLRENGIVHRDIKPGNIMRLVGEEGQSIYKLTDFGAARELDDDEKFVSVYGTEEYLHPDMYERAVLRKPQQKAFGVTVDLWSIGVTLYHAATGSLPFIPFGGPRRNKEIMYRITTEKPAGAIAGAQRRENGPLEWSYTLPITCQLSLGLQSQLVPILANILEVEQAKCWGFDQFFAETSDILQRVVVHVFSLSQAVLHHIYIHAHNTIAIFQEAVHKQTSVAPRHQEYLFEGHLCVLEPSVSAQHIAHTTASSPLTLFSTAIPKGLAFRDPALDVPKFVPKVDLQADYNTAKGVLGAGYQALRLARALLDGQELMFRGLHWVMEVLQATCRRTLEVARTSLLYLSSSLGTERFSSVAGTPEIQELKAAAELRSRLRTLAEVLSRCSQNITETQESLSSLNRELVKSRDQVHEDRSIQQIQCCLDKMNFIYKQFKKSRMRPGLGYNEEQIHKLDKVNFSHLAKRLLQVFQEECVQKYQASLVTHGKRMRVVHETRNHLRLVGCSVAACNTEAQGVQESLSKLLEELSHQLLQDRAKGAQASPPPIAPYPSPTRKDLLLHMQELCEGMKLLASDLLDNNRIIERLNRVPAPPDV
The settings on record: at 1 µM.

For assay [2], the target named is T2, Serine/threonine-protein kinase Nek1 (Homo sapiens) (UniProt Q96PY6).
T2 sequence (whole entry): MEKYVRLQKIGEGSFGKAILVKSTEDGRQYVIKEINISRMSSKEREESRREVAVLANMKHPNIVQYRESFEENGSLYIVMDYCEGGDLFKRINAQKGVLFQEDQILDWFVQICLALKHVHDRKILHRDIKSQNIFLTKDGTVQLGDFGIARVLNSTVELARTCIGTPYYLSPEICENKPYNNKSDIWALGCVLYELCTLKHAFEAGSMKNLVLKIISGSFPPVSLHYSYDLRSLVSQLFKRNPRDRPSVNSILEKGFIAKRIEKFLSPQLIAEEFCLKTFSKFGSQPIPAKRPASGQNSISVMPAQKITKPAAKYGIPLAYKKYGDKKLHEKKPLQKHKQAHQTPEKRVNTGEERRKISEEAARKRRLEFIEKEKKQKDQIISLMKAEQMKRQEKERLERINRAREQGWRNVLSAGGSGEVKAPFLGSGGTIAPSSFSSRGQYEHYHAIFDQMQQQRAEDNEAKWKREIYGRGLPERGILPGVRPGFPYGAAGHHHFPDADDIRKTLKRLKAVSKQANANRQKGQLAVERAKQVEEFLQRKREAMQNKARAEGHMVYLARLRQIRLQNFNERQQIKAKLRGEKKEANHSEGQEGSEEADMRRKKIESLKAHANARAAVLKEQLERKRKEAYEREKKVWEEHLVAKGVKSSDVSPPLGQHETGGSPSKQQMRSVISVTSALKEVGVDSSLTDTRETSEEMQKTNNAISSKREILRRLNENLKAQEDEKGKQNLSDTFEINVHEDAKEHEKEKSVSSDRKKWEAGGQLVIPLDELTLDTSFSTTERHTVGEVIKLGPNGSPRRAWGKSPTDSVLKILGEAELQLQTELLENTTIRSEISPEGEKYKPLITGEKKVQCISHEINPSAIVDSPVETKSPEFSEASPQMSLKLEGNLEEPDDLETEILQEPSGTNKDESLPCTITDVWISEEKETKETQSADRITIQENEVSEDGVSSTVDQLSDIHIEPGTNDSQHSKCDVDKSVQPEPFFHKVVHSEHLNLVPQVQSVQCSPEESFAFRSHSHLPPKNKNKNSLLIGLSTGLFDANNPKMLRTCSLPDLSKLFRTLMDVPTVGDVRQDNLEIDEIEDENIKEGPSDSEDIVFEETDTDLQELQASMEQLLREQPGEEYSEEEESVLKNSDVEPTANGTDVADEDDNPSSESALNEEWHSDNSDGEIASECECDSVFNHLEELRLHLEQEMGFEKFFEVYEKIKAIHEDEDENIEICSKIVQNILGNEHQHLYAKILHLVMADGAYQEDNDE
The following applies: at 0.1 µM.

For assay [3], the target named is T2, Serine/threonine-protein kinase Nek1 (Homo sapiens). The following applies: at 1 µM.
Assay [4] has as its target T3, Serine/threonine-protein kinase Nek2 (Homo sapiens) (UniProt P51955).
T3 sequence (whole entry): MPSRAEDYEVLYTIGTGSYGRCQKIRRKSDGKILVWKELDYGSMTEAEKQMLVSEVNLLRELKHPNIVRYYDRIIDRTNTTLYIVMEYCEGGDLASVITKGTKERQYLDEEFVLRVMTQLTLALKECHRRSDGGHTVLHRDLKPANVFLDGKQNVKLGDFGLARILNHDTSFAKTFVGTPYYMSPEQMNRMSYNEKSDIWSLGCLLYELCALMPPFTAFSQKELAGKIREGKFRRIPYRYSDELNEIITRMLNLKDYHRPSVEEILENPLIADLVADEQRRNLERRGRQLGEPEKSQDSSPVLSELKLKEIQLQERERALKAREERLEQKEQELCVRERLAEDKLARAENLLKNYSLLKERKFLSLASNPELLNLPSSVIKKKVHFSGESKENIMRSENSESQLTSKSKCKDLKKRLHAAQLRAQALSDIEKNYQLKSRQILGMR
The following applies: at 0.1 µM.

For assay [5], the target named is T3, Serine/threonine-protein kinase Nek2 (Homo sapiens). The settings on record: at 1 µM.
The target of assay [6] is Serine/threonine-protein kinase Nek6 (Homo sapiens) (UniProt Q9HC98). The following applies: at 0.1 µM.
Assay [7] shares this target. The following applies: at 1 µM.
For assay [8], the target named is Serine/threonine-protein kinase Nek7 (Homo sapiens) (UniProt Q8TDX7). The following applies: at 0.1 µM.
For assay [9] the target is unchanged. The settings on record: at 1 µM.
The target of assay [10] is T4, Serine/threonine-protein kinase Nek9 (Homo sapiens) (UniProt Q8TD19).
T4 sequence (whole entry): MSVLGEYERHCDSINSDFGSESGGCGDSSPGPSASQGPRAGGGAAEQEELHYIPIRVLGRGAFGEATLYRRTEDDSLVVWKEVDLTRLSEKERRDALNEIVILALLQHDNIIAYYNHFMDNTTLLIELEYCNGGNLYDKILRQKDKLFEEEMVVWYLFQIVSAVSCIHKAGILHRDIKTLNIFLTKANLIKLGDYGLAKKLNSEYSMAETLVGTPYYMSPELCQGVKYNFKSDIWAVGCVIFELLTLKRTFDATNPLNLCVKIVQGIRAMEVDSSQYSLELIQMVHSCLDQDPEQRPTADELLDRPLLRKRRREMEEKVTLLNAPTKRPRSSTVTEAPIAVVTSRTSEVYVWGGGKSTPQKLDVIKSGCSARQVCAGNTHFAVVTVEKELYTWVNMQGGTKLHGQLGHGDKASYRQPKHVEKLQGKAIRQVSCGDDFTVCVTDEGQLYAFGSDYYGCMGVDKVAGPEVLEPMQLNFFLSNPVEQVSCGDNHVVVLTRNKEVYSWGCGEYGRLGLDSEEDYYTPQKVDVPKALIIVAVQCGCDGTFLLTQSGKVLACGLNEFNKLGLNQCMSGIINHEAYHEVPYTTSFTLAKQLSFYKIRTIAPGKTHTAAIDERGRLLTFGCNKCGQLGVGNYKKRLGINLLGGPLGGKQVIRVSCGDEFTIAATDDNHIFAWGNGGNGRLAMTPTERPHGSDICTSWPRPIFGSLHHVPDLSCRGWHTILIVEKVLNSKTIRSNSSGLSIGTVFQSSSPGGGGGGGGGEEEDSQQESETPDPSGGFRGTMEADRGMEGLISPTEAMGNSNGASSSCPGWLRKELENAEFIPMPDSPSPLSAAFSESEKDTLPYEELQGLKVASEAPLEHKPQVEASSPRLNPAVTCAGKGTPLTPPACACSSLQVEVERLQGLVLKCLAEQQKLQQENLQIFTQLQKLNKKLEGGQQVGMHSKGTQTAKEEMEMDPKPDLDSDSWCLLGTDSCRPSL
The settings on record: at 0.1 µM.

The target of assay [11] is T4, Serine/threonine-protein kinase Nek9 (Homo sapiens). The following applies: at 1 µM.
The target in assay [12] is Serine/threonine-protein kinase PLK1 (Homo sapiens) (UniProt P53350). The settings on record: at 0.1 µM.
Assay [13] has the same target. The following applies: at 1 µM.
Assay [14] deals with T5, Dual specificity protein kinase TTK (Homo sapiens) (UniProt P33981).
T5 sequence (whole entry): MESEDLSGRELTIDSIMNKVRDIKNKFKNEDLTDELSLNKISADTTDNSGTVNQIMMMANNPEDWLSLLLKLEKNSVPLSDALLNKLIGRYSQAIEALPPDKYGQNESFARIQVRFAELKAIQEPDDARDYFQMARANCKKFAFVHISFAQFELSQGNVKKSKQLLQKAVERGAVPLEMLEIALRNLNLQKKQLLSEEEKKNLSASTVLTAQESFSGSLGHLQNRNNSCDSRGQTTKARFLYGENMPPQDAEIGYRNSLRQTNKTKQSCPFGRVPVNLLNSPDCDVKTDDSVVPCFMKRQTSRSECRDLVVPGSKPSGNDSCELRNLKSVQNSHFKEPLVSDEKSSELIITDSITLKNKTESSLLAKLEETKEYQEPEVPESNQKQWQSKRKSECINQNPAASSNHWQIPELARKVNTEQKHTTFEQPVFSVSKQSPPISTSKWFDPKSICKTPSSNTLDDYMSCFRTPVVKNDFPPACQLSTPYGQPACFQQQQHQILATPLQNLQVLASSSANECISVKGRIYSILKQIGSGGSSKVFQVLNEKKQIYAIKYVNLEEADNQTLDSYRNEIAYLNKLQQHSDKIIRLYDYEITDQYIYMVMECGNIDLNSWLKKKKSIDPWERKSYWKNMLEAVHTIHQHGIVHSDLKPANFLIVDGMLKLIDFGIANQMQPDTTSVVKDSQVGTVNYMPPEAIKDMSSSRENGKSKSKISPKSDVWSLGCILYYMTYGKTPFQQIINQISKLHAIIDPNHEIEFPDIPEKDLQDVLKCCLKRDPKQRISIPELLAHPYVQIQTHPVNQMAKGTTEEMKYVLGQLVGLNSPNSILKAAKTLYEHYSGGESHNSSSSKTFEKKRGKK
The settings on record: at 0.1 µM.

Assay [15] deals with T6, Receptor-type tyrosine-protein kinase FLT3 (Homo sapiens), P36888 [D835Y].
T6 sequence (whole entry): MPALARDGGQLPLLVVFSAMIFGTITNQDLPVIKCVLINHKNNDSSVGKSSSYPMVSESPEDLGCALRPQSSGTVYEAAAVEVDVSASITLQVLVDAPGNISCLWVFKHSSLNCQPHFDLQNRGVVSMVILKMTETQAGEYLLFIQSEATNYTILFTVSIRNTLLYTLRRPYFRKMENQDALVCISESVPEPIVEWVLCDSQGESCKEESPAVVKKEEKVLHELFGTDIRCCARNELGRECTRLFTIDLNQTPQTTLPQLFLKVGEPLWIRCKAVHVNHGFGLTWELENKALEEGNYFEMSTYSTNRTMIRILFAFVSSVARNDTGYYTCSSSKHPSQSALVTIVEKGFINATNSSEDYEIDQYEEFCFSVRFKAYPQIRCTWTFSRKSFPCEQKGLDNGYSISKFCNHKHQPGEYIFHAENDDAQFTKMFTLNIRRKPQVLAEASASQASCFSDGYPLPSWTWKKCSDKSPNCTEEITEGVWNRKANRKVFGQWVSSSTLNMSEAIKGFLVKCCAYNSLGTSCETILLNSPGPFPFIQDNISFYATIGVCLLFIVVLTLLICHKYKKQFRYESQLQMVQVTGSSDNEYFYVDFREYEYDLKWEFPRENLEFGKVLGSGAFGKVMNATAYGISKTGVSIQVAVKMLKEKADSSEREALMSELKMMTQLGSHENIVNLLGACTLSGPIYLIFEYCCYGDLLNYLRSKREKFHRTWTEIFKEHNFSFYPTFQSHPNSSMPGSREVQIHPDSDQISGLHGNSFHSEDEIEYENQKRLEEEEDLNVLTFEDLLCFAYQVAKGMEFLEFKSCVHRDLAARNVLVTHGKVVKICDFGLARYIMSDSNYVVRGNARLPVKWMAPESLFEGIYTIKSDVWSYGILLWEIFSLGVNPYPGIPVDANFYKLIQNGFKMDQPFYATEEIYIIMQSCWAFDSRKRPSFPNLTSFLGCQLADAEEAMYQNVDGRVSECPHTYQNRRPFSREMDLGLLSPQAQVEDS
The settings on record: at 1 µM.

Assay [16] addresses Vascular endothelial growth factor receptor 3 (Homo sapiens) (UniProt P35916). The settings on record: at 0.1 µM.
The target is the same in assay [17]. The following applies: at 1 µM.
Assay [18] concerns the target Macrophage colony-stimulating factor 1 receptor (Homo sapiens) (UniProt P07333). The settings on record: at 0.1 µM.
Assay [19] has the same target. The following applies: at 1 µM.
Assay [20] deals with Tyrosine-protein kinase Fyn (Homo sapiens) (UniProt P06241). The following applies: at 0.1 µM.
Chain of Tyrosine-protein kinase Fyn (Homo sapiens) (P06241 2-537 limits assumed): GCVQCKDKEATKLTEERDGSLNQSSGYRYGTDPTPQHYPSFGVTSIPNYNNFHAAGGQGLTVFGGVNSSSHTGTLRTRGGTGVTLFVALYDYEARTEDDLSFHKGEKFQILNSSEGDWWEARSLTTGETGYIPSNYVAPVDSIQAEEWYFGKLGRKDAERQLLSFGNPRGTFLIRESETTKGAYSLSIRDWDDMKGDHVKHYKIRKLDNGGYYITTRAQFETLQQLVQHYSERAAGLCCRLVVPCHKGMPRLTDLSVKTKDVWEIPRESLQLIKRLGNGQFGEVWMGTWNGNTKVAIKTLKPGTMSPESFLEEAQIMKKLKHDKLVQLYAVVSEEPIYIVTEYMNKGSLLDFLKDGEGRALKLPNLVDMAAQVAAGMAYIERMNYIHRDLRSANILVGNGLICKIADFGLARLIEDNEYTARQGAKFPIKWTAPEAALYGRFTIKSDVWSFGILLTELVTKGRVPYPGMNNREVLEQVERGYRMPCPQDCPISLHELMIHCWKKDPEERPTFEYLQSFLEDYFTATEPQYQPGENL

Chain of Serine/threonine-protein kinase Nek6 (Homo sapiens) (Q9HC98 whole entry): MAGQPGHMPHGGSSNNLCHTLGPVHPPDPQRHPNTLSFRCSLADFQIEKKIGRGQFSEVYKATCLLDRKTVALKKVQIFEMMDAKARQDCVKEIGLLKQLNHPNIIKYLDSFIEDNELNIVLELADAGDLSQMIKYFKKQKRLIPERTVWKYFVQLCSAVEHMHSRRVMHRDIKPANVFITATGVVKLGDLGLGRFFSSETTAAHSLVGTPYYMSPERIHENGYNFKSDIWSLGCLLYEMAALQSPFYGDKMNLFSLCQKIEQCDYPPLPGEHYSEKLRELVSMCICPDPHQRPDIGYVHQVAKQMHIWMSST
Chain of Serine/threonine-protein kinase Nek7 (Homo sapiens) (Q8TDX7 whole entry, looked up): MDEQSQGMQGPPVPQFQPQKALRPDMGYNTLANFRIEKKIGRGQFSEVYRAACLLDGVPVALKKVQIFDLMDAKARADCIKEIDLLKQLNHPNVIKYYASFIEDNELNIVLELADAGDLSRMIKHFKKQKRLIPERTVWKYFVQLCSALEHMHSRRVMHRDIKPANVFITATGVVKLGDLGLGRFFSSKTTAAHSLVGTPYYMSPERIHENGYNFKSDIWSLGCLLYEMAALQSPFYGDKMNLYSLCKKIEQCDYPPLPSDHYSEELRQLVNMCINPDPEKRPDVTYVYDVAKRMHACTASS
Chain of Serine/threonine-protein kinase PLK1 (Homo sapiens) (P53350 whole entry): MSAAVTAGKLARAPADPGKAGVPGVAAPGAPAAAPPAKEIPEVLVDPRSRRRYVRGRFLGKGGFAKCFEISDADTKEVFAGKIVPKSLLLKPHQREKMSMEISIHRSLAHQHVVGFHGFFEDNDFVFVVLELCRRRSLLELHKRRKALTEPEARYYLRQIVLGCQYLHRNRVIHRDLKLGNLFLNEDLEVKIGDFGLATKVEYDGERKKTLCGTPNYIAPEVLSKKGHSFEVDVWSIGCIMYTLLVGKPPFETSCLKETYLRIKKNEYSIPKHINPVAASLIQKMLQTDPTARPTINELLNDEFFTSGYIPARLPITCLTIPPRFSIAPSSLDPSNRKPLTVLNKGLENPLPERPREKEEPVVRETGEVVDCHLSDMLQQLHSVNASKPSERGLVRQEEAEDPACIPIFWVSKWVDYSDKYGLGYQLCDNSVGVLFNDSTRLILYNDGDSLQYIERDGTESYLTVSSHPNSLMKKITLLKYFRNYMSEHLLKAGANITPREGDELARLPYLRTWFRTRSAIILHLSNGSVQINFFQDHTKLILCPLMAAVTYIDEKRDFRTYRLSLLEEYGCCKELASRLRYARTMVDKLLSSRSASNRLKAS
Chain of Macrophage colony-stimulating factor 1 receptor (Homo sapiens) (P07333 whole entry): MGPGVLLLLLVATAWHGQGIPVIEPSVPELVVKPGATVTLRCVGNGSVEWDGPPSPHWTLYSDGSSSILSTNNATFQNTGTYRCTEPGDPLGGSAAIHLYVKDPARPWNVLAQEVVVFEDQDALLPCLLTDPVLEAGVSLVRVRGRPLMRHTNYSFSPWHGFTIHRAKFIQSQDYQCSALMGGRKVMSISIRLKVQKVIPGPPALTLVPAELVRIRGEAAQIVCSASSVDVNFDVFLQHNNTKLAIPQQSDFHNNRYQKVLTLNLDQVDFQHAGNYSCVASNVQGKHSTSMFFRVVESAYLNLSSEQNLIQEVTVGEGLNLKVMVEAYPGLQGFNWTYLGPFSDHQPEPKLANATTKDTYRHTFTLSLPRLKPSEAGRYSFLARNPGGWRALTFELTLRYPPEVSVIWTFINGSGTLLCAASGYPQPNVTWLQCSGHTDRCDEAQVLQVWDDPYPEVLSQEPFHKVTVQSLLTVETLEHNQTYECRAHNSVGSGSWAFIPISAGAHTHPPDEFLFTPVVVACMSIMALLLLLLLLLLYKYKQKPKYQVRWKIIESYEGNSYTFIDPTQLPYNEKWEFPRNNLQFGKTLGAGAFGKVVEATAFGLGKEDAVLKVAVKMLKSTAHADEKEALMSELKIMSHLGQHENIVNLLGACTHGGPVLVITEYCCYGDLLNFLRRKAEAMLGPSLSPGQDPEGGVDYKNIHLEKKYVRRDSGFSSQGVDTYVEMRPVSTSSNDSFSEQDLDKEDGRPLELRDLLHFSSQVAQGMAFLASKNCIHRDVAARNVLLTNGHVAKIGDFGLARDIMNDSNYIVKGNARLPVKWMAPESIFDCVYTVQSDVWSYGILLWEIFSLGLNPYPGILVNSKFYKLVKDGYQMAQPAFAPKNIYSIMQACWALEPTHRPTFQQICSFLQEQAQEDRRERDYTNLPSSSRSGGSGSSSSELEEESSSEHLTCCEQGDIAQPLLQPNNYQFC
Chain of Vascular endothelial growth factor receptor 3 (Homo sapiens) (P35916 whole entry): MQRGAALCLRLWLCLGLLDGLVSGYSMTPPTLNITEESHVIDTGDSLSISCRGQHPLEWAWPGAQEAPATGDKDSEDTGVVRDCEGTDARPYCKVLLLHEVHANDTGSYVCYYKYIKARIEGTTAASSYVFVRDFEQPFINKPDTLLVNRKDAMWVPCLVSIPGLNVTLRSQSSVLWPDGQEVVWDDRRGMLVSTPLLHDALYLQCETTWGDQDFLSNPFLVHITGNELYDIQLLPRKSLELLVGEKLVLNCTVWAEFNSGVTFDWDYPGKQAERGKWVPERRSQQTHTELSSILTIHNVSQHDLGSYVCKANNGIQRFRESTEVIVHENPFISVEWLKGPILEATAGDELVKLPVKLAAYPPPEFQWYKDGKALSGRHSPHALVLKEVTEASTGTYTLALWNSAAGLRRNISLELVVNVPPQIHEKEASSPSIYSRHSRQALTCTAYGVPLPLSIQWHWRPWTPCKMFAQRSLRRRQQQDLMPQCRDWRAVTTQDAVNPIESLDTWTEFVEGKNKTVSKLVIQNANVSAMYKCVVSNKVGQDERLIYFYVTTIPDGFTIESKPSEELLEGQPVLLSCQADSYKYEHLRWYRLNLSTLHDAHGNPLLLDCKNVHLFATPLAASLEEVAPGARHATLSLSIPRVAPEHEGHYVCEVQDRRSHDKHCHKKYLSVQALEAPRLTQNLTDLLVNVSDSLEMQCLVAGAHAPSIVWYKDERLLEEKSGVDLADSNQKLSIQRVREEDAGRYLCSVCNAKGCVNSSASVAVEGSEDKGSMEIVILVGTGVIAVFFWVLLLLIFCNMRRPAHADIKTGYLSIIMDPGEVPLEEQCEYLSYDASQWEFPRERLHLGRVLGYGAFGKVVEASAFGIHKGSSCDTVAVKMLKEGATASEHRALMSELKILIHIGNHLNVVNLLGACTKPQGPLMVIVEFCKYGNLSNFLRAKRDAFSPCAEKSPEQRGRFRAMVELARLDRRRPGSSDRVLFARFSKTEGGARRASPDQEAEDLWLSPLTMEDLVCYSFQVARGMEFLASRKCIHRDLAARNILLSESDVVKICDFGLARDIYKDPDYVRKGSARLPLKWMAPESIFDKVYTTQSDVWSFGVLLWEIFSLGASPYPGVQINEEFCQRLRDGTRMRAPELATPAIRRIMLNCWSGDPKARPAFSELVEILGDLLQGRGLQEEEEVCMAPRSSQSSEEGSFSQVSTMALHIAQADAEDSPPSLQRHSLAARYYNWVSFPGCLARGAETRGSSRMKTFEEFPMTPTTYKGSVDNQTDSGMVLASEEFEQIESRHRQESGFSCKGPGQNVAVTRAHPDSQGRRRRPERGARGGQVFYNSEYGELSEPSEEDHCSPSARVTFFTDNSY

Consider `O=C(Nc1n[nH]c2nc(-c3ccco3)ccc12)C1CC1`, for which the inhibition is -0.75% in [1]; 1.33% in assay [2]; 1.36% in assay [3]; -0.12% in [4]; 1.78% in [5]; 1.86% in [6]. For the same molecule, the inhibition in assay [7] was -0.99%; in [8], 2.23%; in assay [9], 2.61%; in [10] it was 6.28%; in assay [11], -0.33%; in assay [12], 1.81%. Also, the inhibition in [13] is 0.82%; in assay [14] it was 1.09%; in [15] it was 3.83%; in assay [16], -1.89%; in assay [17], 2.09%; in assay [18] it was -1.01%. The inhibition in assay [19] came out at 2.62%; in assay [20], 1.1%.

As to `NC(=O)Cc1ccccc1Oc1nccc(-c2c(-c3ccc(F)cc3)ncn2C2CCNCC2)n1`, the inhibition in [1] was found to be 0.67%; in [2], 1.64%; in [3], 4.11%; in assay [4], 2.13%; in assay [5], 4.35%; in assay [6], 0.28%. Further, the inhibition in [7] was determined as 1.26%; in [8] it was 3.21%; in assay [9], 2.73%; in assay [10], 10.9%; in assay [11], 1.22%; in assay [12], 3.44%. The inhibition is 2.54% in [13]; 5.28% in assay [14]; 1.28% in assay [15]; 1.36% in assay [16]; -0.28% in assay [17]; 0.18% in assay [18]. In addition, the inhibition is 1.47% in assay [19] and 2.4% in [20].

For the origin of these results see ChEMBL document CHEMBL1961873, “Compounds: GSK PKIS; Assays: Nanosyn kinase panel” (2012).
